Test results published in publication PMC4336329 (PLoS ONE, 2015).
The whole screen tested about 310,000 compounds, of which about 14,000 (4.5%) showed an effect of 50% or more. Effects have a minus sign here. What follows is part of a selection rich in strong results, with near analogues and random picks from the rest.

target: human ether-à-go-go-related gene (hERG) potassium channel (human, UniProt Q12809); assay: primary screen, population patch clamp on CHO cells stably expressing hERG; higher = less effect of the substance
Sequence (Q12809 whole entry, looked up): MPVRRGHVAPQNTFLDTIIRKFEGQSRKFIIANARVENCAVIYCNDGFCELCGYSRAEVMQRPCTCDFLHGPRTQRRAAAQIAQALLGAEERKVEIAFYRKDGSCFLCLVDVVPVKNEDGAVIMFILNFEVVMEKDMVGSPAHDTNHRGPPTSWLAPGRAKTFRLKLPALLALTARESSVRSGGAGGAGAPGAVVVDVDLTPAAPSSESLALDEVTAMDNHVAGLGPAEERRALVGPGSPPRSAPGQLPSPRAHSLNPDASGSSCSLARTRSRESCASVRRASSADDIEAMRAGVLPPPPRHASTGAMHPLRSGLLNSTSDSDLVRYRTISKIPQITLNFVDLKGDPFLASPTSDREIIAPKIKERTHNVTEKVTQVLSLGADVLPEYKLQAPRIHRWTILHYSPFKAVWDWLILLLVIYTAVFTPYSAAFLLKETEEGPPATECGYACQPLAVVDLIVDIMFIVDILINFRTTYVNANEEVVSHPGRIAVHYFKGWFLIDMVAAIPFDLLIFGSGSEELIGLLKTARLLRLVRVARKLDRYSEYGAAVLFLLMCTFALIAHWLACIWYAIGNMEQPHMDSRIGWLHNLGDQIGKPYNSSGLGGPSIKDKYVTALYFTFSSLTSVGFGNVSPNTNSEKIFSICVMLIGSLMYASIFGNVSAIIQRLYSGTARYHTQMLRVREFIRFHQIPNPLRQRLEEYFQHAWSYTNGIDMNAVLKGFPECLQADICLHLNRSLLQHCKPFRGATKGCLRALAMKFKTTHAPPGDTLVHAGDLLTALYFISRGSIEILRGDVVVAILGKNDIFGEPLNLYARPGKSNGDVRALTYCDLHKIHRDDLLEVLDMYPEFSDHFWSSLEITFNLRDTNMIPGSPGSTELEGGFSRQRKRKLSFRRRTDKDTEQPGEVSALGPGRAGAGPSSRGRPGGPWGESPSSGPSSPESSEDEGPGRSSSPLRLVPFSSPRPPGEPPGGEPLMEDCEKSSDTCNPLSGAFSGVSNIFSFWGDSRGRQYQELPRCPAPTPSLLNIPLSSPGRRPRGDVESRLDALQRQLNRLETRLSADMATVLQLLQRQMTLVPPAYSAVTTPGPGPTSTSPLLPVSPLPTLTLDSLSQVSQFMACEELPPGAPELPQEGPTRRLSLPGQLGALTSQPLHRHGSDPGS
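Note: peak tail current of the secondary pulse compared with the same well before compound.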

SMILES	hERG current change (%, negative = inhibition) at 10uM [%]
O=C(NC1CCc2ccccc21)c1cc(COc2ccc(F)cc2F)on1 (stereo not shown)	16.5
Cc1ccccc1C(=O)NCCCc1ccccc1	12.5
O=C(CN1CCN(Cc2ccc(F)cc2)CC1)NCc1ccccc1	-27.5
CN(NC1OC(=O)c2ccccc21)c1ccc(C(F)(F)F)cc1[N+](=O)[O-] (stereo not shown)	34.2
CC1CN(C(=O)c2cccc(S(=O)(=O)N3CCN(c4ccc(F)cc4)CC3)c2)CC(C)O1 (stereo not shown)	-45.4
COCCCNC(=S)NCCNc1nc2cc(C)c(C)cc2cc1C#N	-2.23
Cc1ccc(CN=C(N)Nc2nc(C)cc(C)n2)cc1.Cl	-76.1
CCOC(=O)N1CCN(CC(=O)Nc2ccc(OC)cc2)CC1	-15.2
Cc1cccn2c(=O)c(/C=C(\C#N)C(=O)NCc3ccco3)c(N3CCC(C(N)=O)CC3)nc12	-43
O=C1/C(=C/c2ccncc2)N2CCC1CC2	2.32
CCn1nc(NS(=O)(=O)c2ccc([N+](=O)[O-])cc2)c2cc3ccccc3nc21	19.3
C=CCNc1nc(NCCN2CCOCC2)nc(OC)n1	-4.89
Cc1ccccc1NC(=O)COc1coc(CN2CCN(c3ccccc3)CC2)cc1=O	-21.1
COc1cc(/C=C2/C(=N)N3OC(C)=CC3=NC2=O)ccc1OC(=O)c1ccco1	29.8
O=C(c1cc(-c2ccc(Br)cc2)n[nH]1)N1CCN(C(=O)c2ccccc2Br)CC1	-32.4
O=C(NCc1ccc(OC(F)(F)F)cc1)C1CC2Cn3c(nc4ccccc43)C2N1Cc1ccccc1 (stereo not shown)	-62.1
CCCCn1c(=O)c(C(=O)c2ccccc2)nc2ccccc21	-30.4
O=C(O)C1CCCCC1C(=O)NCCCN1CCOCC1 (stereo not shown)	-1.05
CC(C)n1cc(CN2CCN(CCc3ccccc3)C(CCO)C2)cn1 (stereo not shown)	-53.4
CCC(CC)c1nnc(NC(=O)C2CCN(C(=O)c3ccco3)CC2)s1	20.1
Cc1ccc(S(=O)(=O)N2CCN(C(=O)c3ccccc3Cc3ccccc3)CC2)c(C)c1	4.42
CCOC(=O)C(C(=O)OCC)C(=O)c1cc(OC)c(OC)c(OC)c1	-16.4
COc1ccc(C[C@H]2CN3C(=NC[C@@H]3Cc3ccccc3)N2CCNC(=O)c2ccc(C)c(Br)c2)cc1	-74

SMILES	hERG current change (%, negative = inhibition) at 10uM [%]
Cc1ccc(N2C(=O)C(CN(C)C)C2c2ccccc2)cc1 (stereo not shown)	-33.1
Cc1ccc(CNC(=O)C2CCCN(c3nn4c(=O)cc(C)nc4s3)C2)cc1 (stereo not shown)	-31.1
O=C(NCCc1cccc(C(F)(F)F)c1)C1CCC(=O)N(Cc2ccc(Cl)cc2)C1 (stereo not shown)	-59
O=C(O)C1CCCCC1C(=O)N1CCN(S(=O)(=O)c2ccc(F)cc2)CC1 (stereo not shown)	8.47
Cc1cc(=O)[nH]c(SCC(=O)NCCOc2ccccc2)n1	1.39
COc1cc(Cl)c(C)cc1NC(=O)CSc1cc(Cl)ccc1Cl	7.31
CCN1CCCC1CNC(=O)c1cn(CC)c2ccc(S(=O)(=O)N3CCCCCC3)cc2c1=O (stereo not shown)	-66.5
COC(=O)c1ccccc1NC(=O)c1nc2nc(C)cc(C(F)F)n2n1	-5.65
CNC(=O)c1ccc(NC(=O)c2cc(S(=O)(=O)N3CCOCC3)ccc2N2CCCC2)cc1	7.71
O=C(Nc1cccc(Cl)c1)OCCOc1ccccc1	23
O=C(N/N=C/c1cn(-c2ccccc2)nc1-c1cccnc1)c1ccc(F)cc1	-41.3
O=C(CCC1CCCN(Cc2ccncc2)C1)NCc1ccc(F)c(F)c1 (stereo not shown)	-13.6
O=c1[nH][nH]cc1C=Nc1ccc(Oc2ccccc2)cc1	11.6
CC(OC(=O)CCc1c[nH]c2ccccc12)C(=O)c1ccccc1 (stereo not shown)	-17.8
Cc1cc(N2CCN(c3ccc(C(F)(F)F)cc3[N+](=O)[O-])CC2)c2ccccc2n1	-88.9
COc1cc(C(=O)ON=C2C(C)=CC(=O)C=C2C)cc(OC)c1OC	-11.9
CCOC(=O)c1c(NC(=O)c2cccs2)sc(C)c1CC	2.45
Cc1cc(Cl)c(S(=O)(=O)N/N=C/c2ccc3c(c2)OCO3)c(Cl)c1	2.77
COc1ccc(C(=O)NC(Cc2c[nH]c3ccccc23)C(=O)O)cc1 (stereo not shown)	12.4
Cc1nnc(SCC(=O)N2CCCC2)n(N)c1=O	14.1
COc1cc(Cn2c(=O)c3c(OC)c(C)cnc3n(C)c2=O)cc(OC)c1	14.1
COCc1cc(=O)[nH]c(Nc2nc3ccc(C)cc3o2)n1	-10.3
O=c1cc(N2CCOCC2)c2ccccc2o1	-13.9
